Test results published in paper PMC5540273 (PLoS ONE, 2017).
Several values for one entry are separate records, joined by “and”; a condition that tells them apart may be missing. Identical values can stand only once. Like-named read-outs stand apart in the source and are kept apart here.

Experiments:
Settings in all cases: concentration: 1 μM, replicates: in singlicate, n = 1
ACVR2A = tested on: ACVR2A
ACVR2B = tested on: ACVR2B
ACVRL1 = tested on: ACVRL1
ADCK3 = tested on: T1, ADCK3
T1 construct: gene CABC1

ADCK4 = tested on: ADCK4
AKT1 = tested on: AKT1
AKT2 = tested on: AKT2
AKT3 = tested on: AKT3
ALK = tested on: ALK
AMPK-alpha1 = tested on: T2, AMPK-alpha1
T2 construct: gene PRKAA1
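Further: KINOMEscan kinase panel screen.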

Row | Structure (SMILES) | %Inh (ACVR2A) [%] | %Inh (ACVR2B) [%] | %Inh (ACVRL1) [%] | %Inh (ADCK3) [%] | %Inh (ADCK4) [%] | %Inh (AKT1) [%] | %Inh (AKT2) [%] | %Inh (AKT3) [%] | %Inh (ALK) [%] | %Inh (AMPK-alpha1) [%] | %Inh (ACVR2B; 1 µM) | %Inh (ADCK3; 1 µM) | %Inh (ADCK4; 1 µM) | %Inh (AKT1; 1 µM) | %Inh (AKT2; 1 µM) | %Inh (AKT3; 1 µM) | %Inh (ALK; 1 µM) | %Inh (AMPK-alpha1; 1 µM) | %Inh (ACVRL1; 1 µM) | %Inh (ACVR2A; 1 µM)
1 | CC(C)(C)n1cnc2c(N)ncnc21 [SKF-97359] | 0 | 0 | 0 | 0 | 31 | 0 | 0 | 0 | 29 | 0 |  |  |  |  |  |  |  |  |  | 
2 | c1ccc(-c2n[nH]cc2-c2ccnc3ccccc23)nc1 [GW271431] | 2 | 75 | 0 | 20 | 24 | 0 | 2 | 0 | 19 | 19 |  |  |  |  |  |  |  |  |  | 
3 | Cl.Oc1cccc(Nc2ccnc3cc(-c4ccncc4)ccc23)c1 [GW494601] | 97.2 | 95 | 81 | 1 | 68 | 0 | 0 | 0 | 47 | 0 |  |  |  |  |  |  |  |  |  | 
4 | O=C(Nc1cccc(-c2nn3ncccc3c2-c2ccnc(Nc3cccc(C(F)(F)F)c3)n2)c1)c1c(F)cccc1F [GSK299495] | 0 | 0 | 0 | 1 | 28 | 0 | 1 | 0 | 22 | 0 |  |  |  |  |  |  |  |  |  | 
5 | Cc1ccc(NC(=O)c2ccnc(N3CCN(C)CC3)c2)cc1-c1ccc(C(=O)NCC2CC2)cc1 [GW775604] | 16 | 0 | 0 | 1 | 0 | 0 | 0 | 6 | 0 | 0 |  |  |  |  |  |  |  |  |  | 
6 | CC(C)Oc1ccc2c(-c3ccnc(Nc4ccc(N5CCN(C)CC5)cc4)n3)cnn2n1 [GW696155] | 0 | 0 | 0 | 20 | 83 | 0 | 0 | 0 | 42 | 41 |  |  |  |  |  |  |  |  |  | 
7 | COc1cc2c(cc1OCCN1CCN(C)CC1)ncc1c3ccc(C#N)cc3[nH]c21 | 10 | 0 | 0 | 0 | 3 | 0 | 18 | 0 | 0 | 10 |  |  |  |  |  |  |  |  |  | 
8 | O=C1NC(=O)C(N2CCc3ccccc32)=C1c1cccc(Cl)c1 [SB-408010] | 0 | 7 | 13 | 17 | 0 | 5 | 0 | 5 | 0 | 0 |  |  |  |  |  |  |  |  |  | 
9 | O=C(c1ccc(-c2cc(-c3c[nH]nc3-c3ccccn3)ccn2)cc1)N1CCOCC1 [GW812171] | 0 | 0 | 0 | 0 | 0 | 5 | 0 | 0 | 5 | 19 |  |  |  |  |  |  |  |  |  | 
10 | [2H]C([2H])(c1cccc(C(F)(F)F)c1C)n1ccn2c(=O)nc(N3CCOCC3)cc12 [GSK2336394] | 0 | 1 | 31 | 8 | 28 | 0 | 0 | 0 | 17 | 0 |  |  |  |  |  |  |  |  |  | 
11 | COc1ccc(Nc2nccc(N3CCC(NC(=O)Nc4cc(C)ccc4C)C3)n2)cc1 (stereo not drawn) [GSK1379741] | 0 | 0 | 0 | 0 | 32 | 0 | 10 | 0 | 25 | 0 |  |  |  |  |  |  |  |  |  | 
12 | Cc1c(Cn2c(C)nn3c(=O)cc(N4CCOC(C)C4)nc23)cccc1C(F)(F)F (stereo not drawn) [GSK2344444] | 22 | 0 | 5 | 3 | 0 | 0 | 6 | 0 | 0 | 0 |  |  |  |  |  |  |  |  |  | 
13 | Fc1ccc(-c2ncn(CCCN3CCOCC3)c2-c2cccnc2)cc1 [SB-211743] | 0 | 0 | 6 | 1 | 0 | 0 | 0 | 10 | 0 | 4 |  |  |  |  |  |  |  |  |  | 
14 | NCCNS(=O)(=O)c1ccc(-c2ccnc3[nH]ccc23)cc1 [GSK977617] | 0 |  | 0 |  |  |  |  |  |  |  | 2% and 0% | 0% and 6% | 32% and 21% | 77% and 66% | 15% and 10% | 88% and 83% | 60% and 36% | 50% and 38% |  | 
15 | Cl.Cl.Cl.Fc1ccc(-c2ncn(C3CCNCC3)c2-c2ccnc(Nc3ccccc3)n2)cc1 [SB-238039] | 0 |  |  | 0 |  |  |  |  |  |  | 0% and 18% |  | 25% and 1% | 21% and 0% | 10% and 7% | 24% and 37% | 21% and 0% | 15% and 2% | 20% and 17% | 
16 | COc1ccc(Nc2ncc(C#N)c(Nc3ccccc3C(N)=O)n2)cc1N1CCN(C)CC1.Cl [GSK1558669] | 0 | 0 | 0 | 0 | 52 | 8 | 63 | 0 | 95.7 | 97.3 |  |  |  |  |  |  |  |  |  | 
17 | c1ccc(-c2cc(-c3c[nH]nc3-c3ccccn3)ccn2)cc1 [GW576604] | 0 | 42 | 0 | 1 | 12 | 0 | 0 | 0 | 14 | 0 |  |  |  |  |  |  |  |  |  | 
18 | CC(C)(CN)c1nc(-c2ccc(Cl)c(O)c2)c(-c2ccncc2)[nH]1.O=C(O)C(F)(F)F [SB-477794] |  |  |  |  |  |  |  |  |  | 0 | 91.9% and 91% | 7% and 17% | 54% and 35% | 5% and 25% | 21% and 8% | 34% and 100% | 34% and 16% |  | 61% and 67% | 1% and 25%
